Assay results: PubChem BioAssay (NCATS)
Values joined by “and” are separate entries in the source; they are usually repeats but may differ in a detail not shown here. Equal entries are not always repeated. Inconclusive results are not listed. A call without a number means that no potency is given here. Active and inactive are the calls of the source. The call rests on the fitted dose curve; in most records, active means well fitted curve in the direction sought with a large enough effect; inconclusive means small, poorly fitted or top-dose-only effect, or another doubt; inactive means no such curve, though single readings can be large; an effect the other way counts as inactive or inconclusive. Residues, ends and D or L forms follow the SMILES beside them. *: point of attachment. Cbz = O=C(OCc1ccccc1)*

Experiments:
[1] = target: Metallo-beta-lactamase type 2 (Klebsiella pneumoniae) (UniProt C7C422); assay: qHTS to identify inhibitors of the New Delhi Metallo-beta-lactamase (NDM): assay validation screen against the NCATS LOPAC Collection (AID 1794843); conditions: NDM-1 enzyme, nitrocefin hydrolysis, absorbance 485 nm; series mostly up to 38.4 µM;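 further: nitrocefin turnover by NDM-1 measured as 485 nm absorbance at plateau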
Metallo-beta-lactamase type 2 (Klebsiella pneumoniae), sequence (C7C422 whole entry, looked up): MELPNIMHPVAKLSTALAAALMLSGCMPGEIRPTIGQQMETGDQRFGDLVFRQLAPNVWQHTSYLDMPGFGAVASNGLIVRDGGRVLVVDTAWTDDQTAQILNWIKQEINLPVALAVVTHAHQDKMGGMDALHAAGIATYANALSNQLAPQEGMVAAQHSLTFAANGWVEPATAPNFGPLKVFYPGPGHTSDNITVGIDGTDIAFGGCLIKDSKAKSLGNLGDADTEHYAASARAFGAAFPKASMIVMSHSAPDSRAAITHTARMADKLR
Procedure, shortened: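 Nitrocefin hydrolysis (50 uM substrate stock) by NDM-1, 2 nM final, was followed by 485 nm absorbance after compound preincubation; buffer was 50 mM HEPES pH 7.0, 1 uM ZnSO4, 0.01% Tween20.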

[2] = target: Glutathione peroxidase 1 (Homo sapiens) (UniProt P07203); assay: Primary qHTS Assay for Inhibitors of Recombinant Selenoprotein Glutathione Peroxidase 1 (GPX1) (AID 1845191); conditions: recombinant GPX1, GR-coupled NADPH fluorescence, 15 min; series mostly up to 48.8 µM; further: nearly all actives have a fitted effect of over 65% in size; further: potency means the concentration at half of the fitted maximal effect
Glutathione peroxidase 1 (Homo sapiens), sequence (P07203 whole entry, looked up): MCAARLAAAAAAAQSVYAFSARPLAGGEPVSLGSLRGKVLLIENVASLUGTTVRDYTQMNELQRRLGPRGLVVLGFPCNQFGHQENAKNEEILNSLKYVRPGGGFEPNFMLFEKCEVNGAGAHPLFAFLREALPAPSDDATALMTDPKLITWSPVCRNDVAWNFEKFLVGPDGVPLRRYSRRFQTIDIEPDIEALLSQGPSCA
Procedure, shortened: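 Recombinant GPX1 (10 nM final) was preincubated with compound for 30 min at room temperature, then reacted with 1 mM GSH, 0.5 mM CHP, 0.5 mM NADPH and 100 nM glutathione reductase; NADPH fluorescence (340/450 nm) was read at 0 and 15 min.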

[3] = target: Phospholipid hydroperoxide glutathione peroxidase GPX4 (Homo sapiens) (UniProt P36969); assay: Primary qHTS Assay for Inhibitors of Recombinant Selenoprotein Glutathione Peroxidase 4 (GPX4) (AID 1845192); conditions: recombinant GPX4, GR-coupled NADPH fluorescence, 15 min; series mostly up to 50 µM; further: nearly all actives have a fitted effect of over 65% in size
Phospholipid hydroperoxide glutathione peroxidase GPX4 (Homo sapiens), sequence (P36969 whole entry, looked up): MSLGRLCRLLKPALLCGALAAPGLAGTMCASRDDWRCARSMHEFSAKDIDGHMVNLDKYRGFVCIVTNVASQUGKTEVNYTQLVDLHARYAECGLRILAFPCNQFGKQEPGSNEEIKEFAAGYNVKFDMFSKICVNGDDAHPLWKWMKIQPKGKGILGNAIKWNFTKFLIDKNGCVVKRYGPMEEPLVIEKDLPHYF
Procedure, shortened: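 GR-coupled readout: 100 nM GR, 1 mM GSH, 0.5 mM NADPH; NADPH fluorescence (ex 340/em 450 nm) read at t=0 and after 15 min RT. GPX4 200 nM, preincubated 30 min with compound; substrate 0.5 mM CHP.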

Row | Compound | Potency [1] | Potency [2] | Potency [3]
1 | CCCn1c(=O)c2c(ncn2C)n(CCC)c1=O | inactive | inactive | inactive
2 | CN(C)CCC(c1ccc(Br)cc1)c1ccccn1 (stereo not given) | inactive | inactive | inactive
3 | C=CCN1CCc2cc(O)c(O)cc2C(c2ccccc2)C1 (stereo not given) | inactive | inactive | inactive
4 | NOCC(=O)O | inactive | inactive | inactive
5 | COc1cc([C@@H]2c3cc4c(cc3[C@H](O)C3COC(=O)[C@@H]32)OCO4)cc(OC)c1OC (stereo not given in full) | inactive | inactive | inactive
6 | NC(Cc1cccc(-c2ccccc2CP(=O)(O)O)c1)C(=O)O (stereo not given) | inactive | inactive | inactive
7 | CC(=O)N[C@@H](Cc1c[nH]c2ccccc12)C(=O)OCc1cc(C(F)(F)F)cc(C(F)(F)F)c1 | inactive | inactive | inactive
8 | C[C@]12C=CC(=O)C=C1CC[C@@H]1C2=CC[C@]2(C)[C@@H](C(=O)CN3CCN(c4cc(N5CCCC5)nc(N5CCCC5)n4)CC3)CC[C@@H]12 | inactive | inactive | inactive
9 | NCCS(=O)O | inactive | inactive | inactive
10 | O=C(O)C1CCNCC1 | inactive | inactive | inactive
11 | CC(/C=C/c1cccc(Oc2ccc(F)cc2)c1)N(O)C(N)=O (stereo not given) | inactive | inactive | inactive
12 | N[C@@H](Cc1ccc(F)cc1)C(=O)O | inactive | inactive | inactive
13 | CN1CC(O)C(O)C(O)C1CO (stereo not given) | inactive | inactive | inactive
14 | Cc1nc(N=Nc2cc(S(=O)(=O)O)c3cc([N+](=O)[O-])cc(S(=O)(=O)O)c3c2)c(COP(=O)(O)O)c(C=O)c1O | inactive | inactive | inactive
15 | N=C(N)SCCc1cnc[nH]1 | inactive | inactive | inactive
16 | NS(=O)(=O)c1cccc2c1c([N+](=O)[O-])cc1nc(O)c(O)nc12 | inactive | inactive | inactive
17 | CCCCCCCCCCC/C=C\C(C)(C)/C=C\CCCC(=O)O | inactive | inactive | inactive
18 | O[Si](CCCN1CCCCC1)(c1ccc(F)cc1)C1CCCCC1 (stereo not given) | inactive | inactive | inactive
19 | N#Cc1cc([N+](=O)[O-])c2sc(C(N)=O)[n+]([O-])c2c1 | inactive | inactive | inactive
20 | NC(N)=N[C@@H](CCC(=O)O)C(=O)O | inactive | inactive | inactive

Row | Compound | Potency [1] | Potency [2] | Potency [3]
21 | CC(C)[C@H](NC(=O)OCc1ccccc1)C(=O)N[C@H](C=O)Cc1ccccc1 (Cbz-Val-Phe-aldehyde) | inactive | inactive | inactive
22 | CCCC(=O)NCCc1c2n(c3ccc(OC)cc13)CCCc1ccccc1-2 | inactive | inactive | inactive
23 | CC(=O)C(C)=O | inactive | inactive | inactive
24 | CCn1c(=O)[nH]c2cc(Cl)c(Cl)cc21 | inactive | inactive | inactive
25 | C=C1C(=O)O[C@@H]2[C@H]3O[C@]3(C)CCC=C(C)CC[C@@H]12 | inactive | inactive | inactive
26 | CNc1ncnc2c1ncn2[C@H]1C[C@H](OP(=O)(O)O)[C@@H](COP(=O)(O)O)O1 | inactive | inactive | inactive
27 | NC(=O)c1cc[n+](CC2=C(C(=O)O)N3C(=O)[C@@H](NC(=O)[C@@H](c4ccccc4)S(=O)(=O)[O-])[C@H]3SC2)cc1 | inactive | 4.53 µM (active) and 28.2 µM (active) | inactive
28 | Nc1nc2ccc(Cl)cc2c2nc(-c3ccco3)nn12 | inactive | inactive | inactive
29 | CC1C(=O)N(C)C(=O)c2nc[nH]c21 (stereo not given) | inactive | inactive | inactive
30 | NC/C=C\C(=O)O | inactive | inactive | inactive
31 | C=CCNc1ncnc2ccc(Br)cc12 | inactive | inactive | inactive
32 | Brc1c(Br)c(Br)c2[nH]cnc2c1Br | inactive | inactive | inactive
33 | CC(N)(C(=O)O)c1ccc(C(=O)O)cc1 (stereo not given) | inactive | inactive | inactive
34 | c1ccc2nc(C3=NCCN3)ccc2c1 | inactive | inactive | inactive
35 | CN(C)CCCc1cc(C(=O)Nc2ccc(-c3ccncc3)cc2)ccc1O | inactive | inactive | inactive
36 | CCCCS(=N)(=O)CC[C@H](N)C(=O)O (stereo not given in full) | inactive | inactive | inactive
37 | O=C(O)[C@H]1NCCC[C@H]1C(=O)O | inactive | inactive | inactive
38 | Nc1nc2[nH]c(=O)cnc2c(=O)[nH]1 | inactive | inactive | inactive
39 | CC(C)[C@@H]1CC[C@@H](C)C[C@@H]1P(=O)(c1ccccc1)c1ccccc1 | inactive | inactive | inactive
40 | N[C@H](C(=O)O)c1cc(O)cc(O)c1 | inactive | inactive | inactive
